# “And” between values parts separate entries of the source, which are not always exact repeats. Equal values may be shown once. The panel holds about 83,000 compounds, 20% with a hit somewhere; the sample as a whole holds those more often.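 Each cell line was grown in a 96-well plate and treated with one concentration of compound for 48 hours. Values below 10 were considered active.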 The source made the active and inactive calls.
# Test system: MDA-MB-468 breast
# Assay: NCI-60 one-dose screen, 48 h (100 = growth as untreated, 0 = no growth, -100 = all killed)
# Details: 10 µM unless noted
row,SMILES,growth
1,N=C(N)c1ccc(-c2ccc(-c3ccccc3)o2)cc1,-68.6% (active)
2,CC(=O)NCC1c2c(n(C)c3c(Cl)c(Cl)ccc23)C(=O)NC1(C)C (configuration not stated),109% (inactive)
3,COc1ccccc1/C=N\N=C(N/N=C/c1ccccc1OC)N/N=C/c1ccccc1OC,58.3% (inactive) and 10.5% (inactive)
4,COc1cccc(OC)c1OC(=O)c1ccccc1,105% (inactive)
5,Cc1cc(N2CCSCC2)nc(NC2CCCC(Nc3ccnc4cc(Cl)ccc34)C2)n1 (configuration not stated),-43.7% (active)
6,Cc1ccc(-n2c(/C=C3\C(=O)Nc4ccccc43)ccc2CO)cc1,45.1% (inactive)
7,NC(CC(=O)O)C(=O)OCc1ccccc1 (configuration not stated),89.4% (inactive)
8,COc1ccc([C@@H]2[C@@H](O)C(=O)N2c2cc(OC)c(OC)c(OC)c2)cc1,2.98% (active)
9,O=C(CCc1nc(-c2cccc(Cl)c2)no1)Nc1ccccn1,83.1% (inactive)
10,C/C(Cc1ccc(Cl)cc1)=C(\c1ccc(OCCN2CCCCCC2)cc1)c1ccc(OC(=O)C2CCCCC2)cc1,52.2% (inactive)
11,CCOC(=O)c1cc(C(=O)c2cc(OC)cc(OC)c2)n2ccc3ccccc3c12,74.5% (inactive)
12,O=C(O)c1cccc(CN2CCN(c3cc4c(cc3F)c(=O)c(C(=O)O)cn4C3CC3)CC2)c1O,101% (inactive)
13,Cc1cc(C)n(CC(=O)Nc2ccc(-c3nc4ccccc4s3)cc2)n1,-3.57% (active)
14,Cc1nccc2c3ccc(OCc4cn(-c5ccccc5)nn4)cc3n(CCCc3ccccc3)c12,49% (inactive)
15,N#CC1=C(N)Oc2cc(N)ccc2C1c1cccnc1 (configuration not stated),97.9% (inactive)
16,COc1cc(C2c3cc4c(cc3C(O)C(CO)C2CO)OCO4)cc(OC)c1OC (configuration not stated),-17.7% (active)
17,Nc1nc(Nc2ccc(Cl)cc2)nn1S(=O)(=O)c1ccc(-c2ccc(F)cc2)cc1,96.2% (inactive)
18,COc1cccc(-c2nn(-c3ccccc3)cc2-c2ccnc(NCCNC(=O)c3ccccc3)c2)c1,47.7% (inactive)
19,C=CCN1C(=O)[C@]2(SC1=S)[C@H](c1cccc(Cl)c1)CN(C)[C@]21C(=O)NC2C=CC(Cl)=C[C@H]21 (some centres not stated),27% (inactive)
20,Cc1n[nH]c(=O)n(/N=C\c2c[nH]c3ccccc23)c1=O,106% (inactive)
21,O=C(Nc1ccncc1)C(=O)c1cn(S(=O)(=O)c2ccc(Oc3ccccc3)cc2)c2ccccc12,55.4% (inactive)
22,CN(C)S(=O)(=O)c1ccc(S(=O)(=O)Nc2cccc(Cl)c2N2CCCCC2)cc1,67.8% (inactive)
23,COc1ccc(NC(=O)c2sc3nc(C)c(C(O)c4ccccc4)cc3c2N)cc1 (configuration not stated),14.1% (inactive)
24,CCOC(=O)Cn1c(-c2nonc2NC(=O)c2ccccc2F)nc2ccccc21,76% (inactive)
25,COc1cc(-c2nn(-c3cccc(NC(=O)Nc4cccc(C(F)(F)F)c4)c3)cc2-c2ccncc2)ccc1Cl,-27.6% (active)
26,O=C1NC(=O)N(Cc2ccccc2)CC1Br (configuration not stated),104% (inactive)
27,COc1cc(CNC(=O)/C=C/C=C/c2ccc3c(c2)OCO3)ccc1OCc1cn(-c2ccc(C)c(C)c2)nn1,65.2% (inactive)
